Active and inactive are the calls of the source.
Columns and labels:
[1] = system: Human papillomavirus type 1a protein E7 (residues 44-93); experiment: HPV1a E7 fragment binders on microarrays, primary screen, biochemical, small-molecule microarray, residues 44-93, 635 nm fluorescence (AID 1108); details: small-molecule microarray binding, fluorescence 635 nm; higher = more signal;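 further: E7 fragment applied at 1 µg/mL in TBST for 1 h at 4 C; score combines spot fluorescence with its signal to noise ratio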
[2] = modulators of HCV replicon luciferase signal, primary screen, HCV replication inhibitor project, Huh7 cells, luciferase reporter (AID 1109); details: 48 h, higher = more signal;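 further: huh7 hepatoma cells harbouring a luciferase neomycin HCV replicon reporter; luciferase luminescence as measure of HCV replicon replication; test concentration not given here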
[3] = biological target: Left-right determination factor 2 (Homo sapiens) (UniProt O00292); experiment: LEFTY2 binders on small-molecule microarrays, primary screen, biochemical, small-molecule microarray, 635 nm fluorescence scan (AID 1110); details: LEFTY2 binding, higher = more signal
[4] = biological target: Calmodulin-1 (Homo sapiens) (UniProt P0DP23); experiment: CALM1 binders on microarrays, EGTA buffer, profiling panel, biochemical, small-molecule microarray, Cy5-labelled CALM1 (AID 1111); details: Cy5-CALM1 binding fluorescence, higher = more signal;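 further: labelled calmodulin applied in Tris saline Tween buffer holding calcium plus EGTA and DTT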
[5] = biological target: Calmodulin-1 (Homo sapiens) (UniProt P0DP23); experiment: calcium-bound CALM1 binders on microarrays, profiling panel, artefact control for SMM control-protein annotation, biochemical, small-molecule microarray, Cy5-labelled CALM1, plus calcium (AID 1112); details: Cy5-CALM1 binding fluorescence, higher = more signal;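 further: score merges spot fluorescence with signal to noise from triplicate slides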
[6] = small-molecule microarray binders of probe aWnt5a, primary screen, biochemical, biotinylated probe, 635/667 nm fluorescence (AID 1113); details: higher = more signal;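 further: score merges 667 nm fluorescence intensity with signal-to-noise per printed feature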
[7] = small-molecule microarray binders of probe aShh, primary screen, biochemical, biotinylated probe, 635/667 nm fluorescence (AID 1114); details: higher = more signal;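 further: probe is biotin-labelled aShh protein from a stem cell growth factor screen; measures binding of labelled protein to compounds printed on the slide; score merges feature fluorescence at 667 nm with signal-to-noise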
[8] = small-molecule microarray binders of probe aNog, primary screen, biochemical, biotinylated probe, 635/667 nm fluorescence (AID 1115); details: higher = more signal;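 further: probe is biotinylated aNog protein used at 0.15 µg/mL for 1 h at 4 C; z-score combines 667 nm fluorescence of each spot with its signal to noise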
[9] = biological target: Torsin-1A-interacting protein 1 (Homo sapiens) (UniProt Q5JTV8); experiment: LAP1 binders from COS7 cell lysate, primary screen, small-molecule microarray, 635/667 nm fluorescence (AID 1116); details: COS7-hLAP1 lysate binding, 635 nm fluorescence, higher = more signal
[10] = biological target: Alpha-bungarotoxin (Bungarus multicinctus) (UniProt P60615); experiment: alpha-bungarotoxin binders on microarray, profiling panel, artefact control for SMM control protein annotation, biochemical, small-molecule microarray, Alexa647 label, 635/667 nm fluorescence (AID 1117); details: alpha-BTX-A647 binding fluorescence, higher = more signal
Albumin (Bos taurus) = Albumin (Bos taurus) (UniProt P02769); experiment: bovine serum albumin binders on microarray, profiling panel, artefact control for SMM control protein annotation, biochemical, small-molecule microarray, Alexa647 label, 635/667 nm fluorescence (AID 1118); details: BSA-A647 binding, fluorescence 635 nm, higher = more signal;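 further: score merges 667 nm emission intensity and signal-to-noise per printed compound spot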
[11] = small-molecule microarray binders of probe aXIP, primary screen, biochemical, NeuroSMM set, 635/667 nm fluorescence (AID 1119); details: higher = more signal, called active from +8 up or from −8 down;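 further: probe is the protein aXip251-270 applied at 1 µg/mL to compound-printed slides; binding of probe to printed compounds measured as 667 nm fluorescence plus signal to noise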
[12] = small-molecule binders of probe aNOTCH3, primary screen, biochemical, small-molecule microarray, 635/667 nm fluorescence (AID 1120); details: higher = more signal;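 further: probe is a biotin-tagged antibody raised against NOTCH3 rather than NOTCH3 protein; score merges spot fluorescence near 667 nm with spot signal to noise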
[13] = small-molecule binders of probe aNOTCH2, primary screen, biochemical, small-molecule microarray, 635/667 nm fluorescence (AID 1121); details: higher = more signal;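 further: score merges feature fluorescence read at 667 nm with its signal to noise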
[14] = biological target: Carbonic anhydrase 2 (Homo sapiens) (UniProt P00918); experiment: CAII small-molecule binders, profiling panel, biochemical, small-molecule microarray, Alexa647-labelled CAII (AID 1122); details: CAII-A647 binding fluorescence, higher = more signal
[15] = COS7 lysate on small-molecule microarray, probe aHis, 635 nm (AID 1123); details: COS7 cell lysate, fluorescence, higher = more signal;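 further: z-score combines 667nm fluorescence intensity with signal-to-noise per printed compound spot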
[16] = compound binding in COS7 lysate, probe aLAP1, primary screen, cell lysate, small-molecule microarray (AID 1124); details: probe aLAP1, fluorescence, higher = more signal;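 further: lysate comes from COS7 cells expressing LAP1 and is applied at 0.3 µg/mL; score merges spot fluorescence near 667 nm with signal-to-noise over triplicate slides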
Sam68 (KHDRBS1) = experiment: Sam68 small-molecule binders, primary screen, biochemical, small-molecule microarray, 635 nm fluorescence (AID 1125); details: small-molecule microarray binding, higher = more signal;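 further: score merges 667 nm channel intensity with signal to noise over triplicate slides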
[17] = system: Chordin-like protein 2 (CHRDL2); experiment: CHRDL2 small-molecule binders, primary screen, biochemical, small-molecule microarray, 635 nm fluorescence (AID 1126); details: small-molecule microarray binding, fluorescence 635 nm; higher = more signal;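 further: printed compound slides probed with Chrdl2 protein at 4 µg/mL for 1 h at 4 C; score merges 667 nm emission intensity with signal to noise over three replicate slides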
[18] = biological target: Concanavalin-A (Canavalia ensiformis) (UniProt P02866); experiment: ConA small-molecule binders, primary screen, artefact control for SMM control protein annotation, biochemical, small-molecule microarray, Alexa647 label, 635 nm (AID 1127); details: ConA-A647 binding fluorescence, higher = more signal;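 further: z combines 667 nm emission intensity with signal-to-noise across three replicate slides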
Concanavalin-A (Canavalia ensiformis), sequence (P02866 whole entry, looked up): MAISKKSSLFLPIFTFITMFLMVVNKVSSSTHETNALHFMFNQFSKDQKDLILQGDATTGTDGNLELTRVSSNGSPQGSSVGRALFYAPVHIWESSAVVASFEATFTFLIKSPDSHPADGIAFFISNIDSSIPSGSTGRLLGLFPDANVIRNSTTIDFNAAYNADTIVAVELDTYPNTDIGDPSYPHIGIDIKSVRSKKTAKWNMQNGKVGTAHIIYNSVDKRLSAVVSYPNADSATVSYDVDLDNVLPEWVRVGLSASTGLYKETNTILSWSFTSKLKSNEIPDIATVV

Alpha-bungarotoxin (Bungarus multicinctus), sequence (P60615 whole entry, looked up): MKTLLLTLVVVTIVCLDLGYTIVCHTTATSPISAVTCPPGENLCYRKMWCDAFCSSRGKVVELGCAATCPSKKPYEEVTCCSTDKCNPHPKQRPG
Albumin (Bos taurus), sequence (P02769 whole entry, looked up): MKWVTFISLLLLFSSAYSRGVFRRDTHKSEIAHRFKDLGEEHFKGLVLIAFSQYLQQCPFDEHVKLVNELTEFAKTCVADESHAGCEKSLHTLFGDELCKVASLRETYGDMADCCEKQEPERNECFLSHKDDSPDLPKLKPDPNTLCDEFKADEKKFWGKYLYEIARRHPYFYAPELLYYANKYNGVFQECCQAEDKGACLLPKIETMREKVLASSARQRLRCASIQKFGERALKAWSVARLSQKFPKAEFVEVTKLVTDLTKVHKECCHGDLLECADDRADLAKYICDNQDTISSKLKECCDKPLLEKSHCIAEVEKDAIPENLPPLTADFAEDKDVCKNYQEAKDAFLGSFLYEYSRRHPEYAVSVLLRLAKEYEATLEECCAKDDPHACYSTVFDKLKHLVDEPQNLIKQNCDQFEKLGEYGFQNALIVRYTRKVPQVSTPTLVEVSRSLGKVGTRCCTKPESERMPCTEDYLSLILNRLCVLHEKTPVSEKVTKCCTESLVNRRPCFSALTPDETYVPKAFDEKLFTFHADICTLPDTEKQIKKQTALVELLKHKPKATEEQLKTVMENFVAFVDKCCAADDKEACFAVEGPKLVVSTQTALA
Left-right determination factor 2 (Homo sapiens), sequence (O00292 whole entry, looked up): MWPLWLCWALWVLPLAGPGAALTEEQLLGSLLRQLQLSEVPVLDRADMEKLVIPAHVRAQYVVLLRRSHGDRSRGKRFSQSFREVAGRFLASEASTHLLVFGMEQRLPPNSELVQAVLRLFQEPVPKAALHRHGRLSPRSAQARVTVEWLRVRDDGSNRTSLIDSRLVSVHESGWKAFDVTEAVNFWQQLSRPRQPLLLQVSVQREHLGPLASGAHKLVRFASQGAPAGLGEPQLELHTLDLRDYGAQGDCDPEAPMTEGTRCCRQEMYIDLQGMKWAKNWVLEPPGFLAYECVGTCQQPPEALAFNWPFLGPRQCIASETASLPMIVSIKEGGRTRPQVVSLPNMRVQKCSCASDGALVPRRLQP
Torsin-1A-interacting protein 1 (Homo sapiens), sequence (Q5JTV8 whole entry, looked up): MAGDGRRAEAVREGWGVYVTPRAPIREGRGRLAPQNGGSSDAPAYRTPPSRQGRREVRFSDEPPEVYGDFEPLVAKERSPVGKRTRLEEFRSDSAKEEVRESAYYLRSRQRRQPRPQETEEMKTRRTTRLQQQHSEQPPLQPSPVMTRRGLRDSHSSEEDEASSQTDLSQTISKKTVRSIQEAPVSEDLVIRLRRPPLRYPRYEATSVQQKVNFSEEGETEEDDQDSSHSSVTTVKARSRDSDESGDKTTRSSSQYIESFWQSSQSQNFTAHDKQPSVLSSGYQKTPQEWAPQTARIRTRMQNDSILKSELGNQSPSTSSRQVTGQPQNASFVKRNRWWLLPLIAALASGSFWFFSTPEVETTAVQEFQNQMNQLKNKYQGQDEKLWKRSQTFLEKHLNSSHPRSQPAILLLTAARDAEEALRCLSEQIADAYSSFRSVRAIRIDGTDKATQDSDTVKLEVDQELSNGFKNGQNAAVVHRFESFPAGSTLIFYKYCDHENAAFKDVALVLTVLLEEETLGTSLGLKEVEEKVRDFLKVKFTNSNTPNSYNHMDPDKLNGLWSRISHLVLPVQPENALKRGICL

Row | Structure (SMILES) | composite z-score [1] | z-score [2] | composite z-score [3] | composite z-score [4] | composite z-score [5] | composite z-score [6] | composite z-score [7] | composite z-score [8] | composite z-score [9] | composite z-score [10] | composite z-score (Albumin (Bos taurus)) | composite Z-score [11] | composite z-score [12] | composite z-score [13] | composite z-score [14] | composite z-score [15] | composite z-score [16] | composite z-score (Sam68 (KHDRBS1)) | composite z-score [17] | composite z-score [18]
1 | CO[C@@H]1COC(=O)[C@H](CCSC)NC(=O)CC=C[C@@H](C)COC(=O)[C@H](C)NC(=O)CC=C[C@H]1C | 0.677 | -0.62 | 1.19 | -0.886 | -1.04 | -0.0179 | -0.221 | -0.0604 | -0.185 | -0.155 | -1.04 | 0.327 (inactive) | 0.187 | -0.0907 | -0.0169 | -0.395 | 0.36 | 1.28 | 1.15 | -0.19
2 | COc1ccc(C#C[C@@H]2C=C[C@H](OC(C)=O)[C@@H](COC(C)=O)O2)cc1 | 0.318 | -2.21 | 0.591 | -0.268 | -0.534 | -0.2 | -0.0471 | -0.208 | 0.257 | 0.193 | 0.18 | -0.153 (inactive) | -0.0077 | -0.153 | 0.61 | 0.759 | -0.019 | 0.112 | 0.867 | 0.536
3 | COC(=O)[C@@H]1CC[C@@H](C)[C@H](c2ccc(Br)cc2)N1 | -1.2 | -0.198 | 0.445 | -0.227 | -0.0163 | -0.136 | -0.226 | -0.247 | -0.0359 | -0.309 | -0.0822 | 0.644 (inactive) | -0.0111 | -0.0165 | -0.203 | 0.0852 | -0.117 | -0.8 | 0.202 | 0.0592
4 | COC(=O)[C@H](C)NC(=O)CCC1CC(OC(=O)NCc2ccc3c(c2)OCO3)CC2(CCCC(COC(=O)NCC3CCCCC3)O2)O1 (stereo not given in full) | 1.37 | -1.48 | 0.764 | 0.369 | -0.0553 | 0.0775 | -0.138 | 0.656 | 0.173 | 0.54 | 0.569 | -0.0882 (inactive) | -0.0111 | -0.0947 | 0.234 | 1.19 | -0.111 | 1.29 | 0.435 | 1.05
5 | CON=CC[C@@H]1C=C[C@H](OC(C)=O)[C@@H](COC(C)=O)O1 | -0.0635 | 0.569 | 0.533 | -0.536 | -0.688 | 0.0004 | 0.351 | -0.0281 | 0.292 | 0.479 | -0.714 | 1.33 (inactive) | 0.287 | 0.0007 | 0.397 | 0.043 | 0.18 | -0.0499 | 0.679 | -0.32
6 | C[C@@H](ON=C1[C@H]2CCn3c(=O)n(-c4ccccc4)c(=O)n3[C@H]2[C@H](O)[C@@H]2O[C@H]12)c1cn([C@@H]2COC[C@H]2O)nn1 | 0.361 | -2.38 | 0.698 | -0.287 | -0.568 | -0.119 | 0.0611 | 0.139 | 0.07 | 0.237 | -0.244 | -0.419 (inactive) | 0.0159 | -0.0938 | 0.134 | -0.282 | 0.211 | 0.509 | 0.534 | 0.459
7 | COc1cccc([C@H]2Oc3ccc(OC)cc3C(=NOC[C@@H](C)[C@H](OCc3ccccc3)C(C)C)[C@@H]2O)c1 | 0.274 | -2.55 | 0.476 | -0.0749 | 0.619 | -0.206 | -0.0858 | 0.2 | 0.251 | 0.452 | 0.422 | 0.237 (inactive) | -0.162 | -0.0512 | 0.689 | 0.923 | 1.37 | 0.413 | -0.269 | 0.0788
8 | CO[C@H]1COC(=O)CC=C[C@@H](C)[C@H](OC)COC(=O)CCC[C@@H]1C | -1.16 | -1.3 | 0.797 | -1.03 | -1.29 | -0.0751 | -0.0709 | -0.238 | 0.389 | -0.069 | -0.913 | 0.0032 (inactive) | -0.149 | -0.118 | -0.601 | 0.302 | 0.923 | 0.0465 | 1.41 | -0.819
9 | COc1cccc([C@H]2Oc3ccc(OC)cc3C(=NOC(C)CN3CCCCc4nc(C)c(C)cc43)[C@@H]2O)c1 (stereo not given in full) | -0.168 | -2.48 | 0.321 | 0.147 | -0.861 | -0.148 | 0.151 | -0.219 | 0.29 | 0.385 | 0.604 | -0.352 (inactive) | 0.0876 | -0.106 | 0.293 | 0.47 | -0.456 | 0.523 | 0.267 | 0.653
10 | C=CC[C@@H]1C=C[C@H](ON=C(C)CCN2CCc3nc(-c4ccccc4)c(-c4ccccc4)cc3C2)[C@@H](CO)O1 | 1.36 | -1.81 | 0.407 | 0.636 | -0.252 | -0.0735 | -0.0626 | -0.303 | 0.782 | 0.729 | 0.585 | 0.364 (inactive) | -0.0362 | -0.0995 | 0.1 | 1.6 | -0.0995 | 1.31 | 0.321 | 0.967
11 | CCN1C(=O)[C@H]2[C@H]3[C@H](O)[C@H](O)CC(=NOC[C@H]4O[C@H](c5ccccc5)C=C[C@@H]4Oc4ccc(OC)cc4)[C@@H]3CC[C@H]2C1=O | 0.783 | -1.65 | 0.621 | 0.406 | -0.332 | -0.0045 | 0.318 | 0.364 | 0.447 | 1.05 | 0.741 | 0.246 (inactive) | 0.0311 | -0.0274 | 0.353 | 0.383 | 0.106 | 1.16 | 0.514 | 0.817
12 | COC(=O)CC=C[C@@H](C)[C@@H](C=NO[C@@H](C)c1cn([C@H](CO)Cc2ccccc2)nn1)OC | 0.939 | 0.0629 | 0.499 | -1.04 | -1.48 | -0.0944 | -0.138 | 0.15 | -0.0644 | -0.027 | 0.943 | -0.452 (inactive) | -0.0069 | -0.103 | -0.225 | -0.274 | 0.137 | 0.695 | 0.664 | -0.61
13 | COC(=O)C=CCCc1coc(C=CCNC(=O)OC)n1 | 0.565 | -0.632 | 0.827 | -0.316 | -1.53 | -0.0346 | 0.275 | -0.255 | 0.192 | -0.264 | 0.266 | 0.103 (inactive) | 0.482 | 0.16 | 0.492 | 0.32 | 0.146 | 0.654 | 1.34 | -0.0726
14 | CCOC(=O)[C@H](Cc1ccccc1)NC(=O)CCC1CC(OC(=O)NCCc2ccc(F)cc2)CC2(CCCC(COC(=O)NCC3CCCCC3)O2)O1 (stereo not given in full) | 1.38 | -0.019 | 1.03 | 0.325 | -0.207 | -0.232 | -0.2 | -0.273 | 0.237 | 0.289 | 0.505 | -0.539 (inactive) | 0.18 | -0.0294 | 0.192 | 0.822 | 0.236 | 1.3 | 0.74 | 1.07
15 | CO[C@@H]1COC(=O)CC=C[C@H](C)[C@H](OC)COC(=O)[C@H](C)NC(=O)CC=C[C@H]1C | -0.724 | 1.39 | 0.965 | -0.981 | -2.34 | -0.0145 | 0.479 | -0.368 | -0.242 | -0.592 | -0.837 | 1.11 (inactive) | -0.0043 | -0.118 | -0.481 | -0.448 | -0.134 | 0.786 | 0.896 | -1.76
